ATXN viability: cell viability loss in ATXN counter-screen; S2 cells (HEK-293 line with an ATXN2-luciferase reporter) viability, CellTiter-Fluor protease fluorescence, 24 h; Potency, µM (titrated, usually from 56.7 µM), hits mostly cytotoxic; 400,000 tested, 0.49% active; note: nearly all actives have a fitted effect of over 40% in size
HepG2 viability: kills HepG2 cells in TGF-b inhibitor counter-screen | HepG2 CAGA-GFP viability, ATP luminescence, 18 h | Potency, µM (top dose mostly 46.1 µM), without a hit: top-dose activity change, negative = cytotoxicity, actives largely listed as cytotoxic | 410,000 tested, 0.76% active | AID 588856
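HepG2 CAGA-GFP cells (1000/well, DMEM with 1% FBS) received compound, then TGF-beta at 500 pg/mL final, and were incubated 18 hours at 37 degrees C. Viability was read by CellTiter-Glo luminescence. Media-only wells were set as complete cell-killing and DMSO as no toxicity.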
RORg inh: inhibitors of mouse ROR gamma transcriptional activity. 310,000 tested, 5.4% active. Drosophila S2 Gal4-RORgamma UAS-luciferase reporter, 20 h. Potency, µM (top dose mostly 53.6 µM), for inactives: top-dose activity change, negative = inhibition, usual class: inhibitors. P51450; note: % is set by controls: 0 for no effect and ±100 for the full control effect; nearly all actives have a fitted effect of over 60% in size
Target sequence (P51450 whole entry, looked up, the tested form may be a part): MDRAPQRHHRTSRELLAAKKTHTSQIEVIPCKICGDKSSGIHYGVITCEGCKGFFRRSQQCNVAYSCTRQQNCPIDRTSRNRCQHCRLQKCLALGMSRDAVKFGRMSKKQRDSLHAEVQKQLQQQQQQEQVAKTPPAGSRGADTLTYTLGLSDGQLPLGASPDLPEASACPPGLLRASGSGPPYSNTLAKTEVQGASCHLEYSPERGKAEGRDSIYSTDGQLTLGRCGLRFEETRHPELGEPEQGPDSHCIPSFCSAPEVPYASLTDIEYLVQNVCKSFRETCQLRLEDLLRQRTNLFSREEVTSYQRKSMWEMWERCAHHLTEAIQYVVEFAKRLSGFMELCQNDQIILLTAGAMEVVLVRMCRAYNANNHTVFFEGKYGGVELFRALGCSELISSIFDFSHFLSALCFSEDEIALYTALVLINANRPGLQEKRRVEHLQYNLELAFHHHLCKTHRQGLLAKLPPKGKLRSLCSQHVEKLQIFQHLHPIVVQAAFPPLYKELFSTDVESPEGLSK
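Read-out: Photinus luciferase luminescence; inhibitors lower reporter signal. Insect Schneider cells with Gal4-ROR gamma fusion under metallothionein promoter, UAS reporter; 700 uM final copper sulfate induction, 20 hr, ambient temperature.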
TGFb SMAD3 inh: TGF-b pathway inhibition; HepG2 CAGA-GFP TGF-b/SMAD3 reporter, GFP fluorescence, 18 h; TGF-beta stimulated, 500 pg/mL final; Potency, µM (top dose mostly 46.1 µM), for inactives: at the top dose activity, negative = inhibition, most hits filed as inhibitors; 410,000 tested, 1.2% active; note: % is set by controls: 0 for no effect and ±100 for the full control effect; nearly all actives have a fitted effect of over 65% in size
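Inhibition was scored as loss of TGF-beta-induced (500 pg/mL final, 18 hours, 37 degrees C) GFP in HEPG2 cells carrying a CAGA-GFP reporter, in DMEM with 1% FBS. Well GFP was summed per cell; Activity was normalised to unstimulated and stimulated DMSO wells, then concentration-response fitting.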
VP16 counter: counter-screen for ROR gamma inhibitors: Gal4-VP16 reporter | Drosophila S2 Gal4-VP16 UAS-luciferase, luminescence, 20 h | Potency, µM (highest dose often 53.6 µM), for the others: top-dose activity, negative = inhibition, hits mostly inhibitors | 310,000 tested, 3.5% active | AID 2546;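 note: Gal4-VP16 expression switched on by copper sulfate through the metallothionein promoter; % is set by controls: 0 for no effect and ±100 for the full control effect; nearly all actives have a fitted effect of over 50% in size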
ATXN2 expr inh: inhibitors of ATXN2 expression. HEK-293 ATXN2-luciferase reporter, luminescence, 24 h. Potency, µM (highest dose often 57 µM), without a hit: top-dose activity change, negative = inhibition, most hits filed as inhibitors. 360,000 tested, 0.72% active; note: % is set by controls: 0 for no effect and ±100 for the full control effect; nearly all actives have a fitted effect of over 55% in size
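ATXN2-luciferase reporter cells (luciferase flanked by upstream and downstream ATXN2 gene portions) were treated 24 h at 37 °C with compounds at up to 57 uM. SteadyGlo luminescence gave expression; GF-AFC fluorescence gave viability.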
* marks the source's active call; other numbers are inactive results; i = inactive; ? = inconclusive; nt = not tested or not shown; ! = not active in a repeat; [ ] = remark or other dose. Most compounds without a hit are left out; they make up all but 6.3% or so of the library. Calls come from the whole dose curve; as a rule, active = well fitted curve in the direction sought with a large enough effect; inconclusive = small, poorly fitted or top-dose-only effect, or another doubt; inactive = no such curve, though single readings can be large; an effect the other way counts as inactive or inconclusive. Potency is the fitted concentration of half-maximal effect.

SMILES	ATXN viability	HepG2 viability	RORg inh	TGFb SMAD3 inh	VP16 counter	ATXN2 expr inh
CN(C)CCCNC(=O)C[C@H]1C[C@H](C(=O)N2CCCCC2)[C@@]2(CCc3ccccc3)c3[nH]c4cc(-c5ccco5)ccc4c3CCN2C1=O	28µM*	14µM*	nt	?	nt	?
Cc1nc(C(=O)NNC(=O)c2cccc(Cl)c2)c(C(F)(F)F)o1	i	-28%	8.9µM*	-2%	-75%	-34%
CCc1c(C)sc(NC(=O)c2noc(C)c2[N+](=O)[O-])c1C#N	i	-44%	18µM*	?	?	nt
CCOCCc1nn2c(=O)cc(COC(=O)c3ccccc3OC)nc2s1	i	-16%	nt	-10%	nt	4%
COc1ccccc1Cn1c(C)nc2ccccc21	i	33%	14µM*	20%	?	-12%
O=C(Nc1ccc(S(=O)(=O)N2CCOCC2)cc1)c1cc(Cl)ccc1NS(=O)(=O)c1ccc(Cl)s1	16µM*!	nt	nt	nt	nt	-12%
Cc1nc2cc(-c3ccccc3)nn2c(C)c1CCC(=O)NC(C)c1ccc2c(c1)OCCO2 (stereo not drawn)	i	-82%	19%	-12%	2%	-25%
Oc1ccc(C=Cc2cc(O)cc(O)c2)cc1	nt	nt	nt	nt	nt	59%
CCCCC(CC)CNC(=O)CCCc1nnc2n(CCC)c(=O)c3sccc3n12 (stereo not drawn)	18µM*	-22%	nt	?	nt	-37%
COc1ccc(S(=O)(=O)Nc2ccc(C(N)=O)cc2)cc1C(=O)N1CCCCCC1	i	-5%	-18%	0%	5%	29%
CCCCn1c(-c2c(Cl)c(C)nn2C)n[nH]c1=S	i	-1%	2.2µM*	-4%	-2%	-6%
CCOC1OC(=O)C[C@H]1NC(=O)[C@@H]1CCCN1C(=O)[C@@H](NC(=O)c1ccc(N)c(Cl)c1)C(C)(C)C (stereo partly drawn)	nt	nt	nt	nt	nt	51%
CN1CCN(CCNC(=O)c2cnn(-c3cccc(Cl)c3)c2C2CCN(C(=O)OC(C)(C)C)CC2)CC1	nt	-36%	nt	2%	nt	nt
CCS(=O)(=O)c1c([N+](=O)[O-])ncn1C	?	-44%	?	18µM*	10µM*	nt
Cc1sc(NC(=S)Nc2ccc(F)cc2)c(C(N)=O)c1C	i	-19%	8.9µM*	-14%	11µM*	-21%
Nc1ccc2nc(-c3ccccc3)sc2c1	i	-73%	8.9µM*	-5%	?	?
O=C(Nc1cc(C(F)(F)F)ccc1Cl)C(Sc1nnc(-c2cccs2)o1)c1ccccc1 (stereo not drawn)	i	-12%	11µM*	-15%	?	14%
CCN(c1ccccc1)S(=O)(=O)c1cccc(C(=O)NCC(c2ccco2)N2CCCCC2)c1 (stereo not drawn)	?	-5%	nt	-3%	nt	-32%
C=CCC(O)(/C=C/c1ccccc1)c1ccccc1 (stereo not drawn)	nt	nt	-9%	nt	-4%	nt
CC(NC(=O)Nc1ccccc1)C(c1ccccc1)N1CCOCC1 (stereo not drawn)	i	0%	?	-3%	-8%	14%
Cc1nc(SCC(=O)Nc2ccc(C)c(Cl)c2)cc(-c2ccccc2)n1	nt	-12%	nt	10µM*	nt	nt
COc1ccc(-n2c(=O)c(-c3cccs3)nc3cnc(N4CCN(C)CC4)nc32)cc1	nt	nt	-11%	nt	-4%	nt
COc1ccccc1NC(=S)N/N=C/c1ccc(O)cc1	i	0%	4µM*	?	7.1µM*	64%
O=C(Nc1cc(Cl)ccc1O)c1cc(-c2ccc3c(c2)OCO3)on1	i	-22%	nt	-3%	nt	57%
COc1ccc(N2CCN(CCCNC(=O)c3nnc(Cc4ccccc4Cl)o3)CC2)cc1	?	-24%	nt	-15%	nt	-21%
SMILES	ATXN viability	HepG2 viability	RORg inh	TGFb SMAD3 inh	VP16 counter	ATXN2 expr inh
C=Cc1ccc(Cn2c(C(=O)O)c(CNCc3ccc(F)cc3)c3ccc(C)cc32)cc1	18µM*	-107%	nt	13µM*	nt	?
C/C(CCN1CCCCc2nc(C)c(C)cc21)=N\OC[C@@H](O)COCc1ccco1	nt	nt	11%[10 µM]	nt	-12%[10 µM]	nt
COc1ccc2c(c1)c(CC(=O)N1CCOCC1)c(C)n2C(=O)c1ccc(Cl)cc1	nt	nt	?	nt	-5%	nt
COc1cc(NS(=O)(=O)c2ccc(NC(=S)NC(=O)c3cccs3)cc2)nc(OC)n1	i	-7%	21%	0%	-7%	9%
COc1ccc2c(Oc3ccc(NC(=O)c4c(C)n(CC(C)(C)O)n(-c5ccccc5)c4=O)nc3)ccnc2c1	nt	nt	nt	nt	nt	-8%
CNc1nc(OC)nc(N(C#N)CN2C(=O)c3ccccc3S2(=O)=O)n1	i	-34%	-26%	-21%	-20%	-23%
CCNC(=S)NNC(=O)c1cc(C)nc2ccccc12	i	7%	?	3%	?	8%
O=C(Nc1ccccc1)c1ccccc1NS(=O)(=O)c1ccc(Cl)s1	?	-31%	?	13µM*	?	?
COc1ccc(CNC(=S)N/N=C/c2ccc(OC)c(OC)c2)cc1	i	-14%	11µM*	-7%	?	8%
COc1ccccc1CCN1C(=S)NC(C)(C)CC1(C)O (stereo not drawn)	i	-3%	2.8µM*	12%	5.6µM*	-3%
COc1ccc(/C=C/C(=O)Nc2ccc(C)c(S(=O)(=O)N3CCOCC3)c2)cc1	?	-11%	nt	-14%	nt	22µM*
Cc1noc(C)c1CSc1ncnc2sc(C)c(C)c12	i	-2%	7%	-7%	-4%	5%
Cc1ccc(C(=O)Nc2ccon2)cc1S(=O)(=O)N1CCCCCC1	i	1%	13%	-5%	-2%	26%
CCC(=O)NC(=S)Nc1ccc(NC(=O)c2ccc(Br)o2)cc1	i	-2%	11µM*	-5%	9%	nt
Cc1ccccc1C(=O)NC(C)c1nnc2n1CCN(Cc1ccccc1F)CC2 (stereo not drawn)	i	nt	nt	nt	nt	nt
O=C(CCCCl)NC(=S)Nc1cc(C(F)(F)F)ccc1N1CCOCC1	i	-33%	7.9µM*	?	?	nt
CCOC(=O)CNC(=O)CSc1nnc(NC(=O)c2ccc3c(c2)OCO3)s1	i	11%	7.1µM*	3%	?	-39%
Cc1cc(CNC(=O)c2cnn(-c3nccc(-c4ccc5c(c4)OCO5)n3)c2C2CC2)on1	i	nt	nt	nt	nt	nt
